# Test results taken from ChEMBL document CHEMBL3988442, “University of Dundee, Small-Polar-MMV Screening Library” (2021).
# For some assays here: Entries with a potency or affinity are not part of this list.
# Tests used:
# Set-up in all cases: scale not given: direction of the effect not stated beside the values
# [1] = biological target: Protein translocase subunit SecA (Escherichia coli (strain K12)) (UniProt P10408); test: Assay to Identify E. coli SecA ATPase Inhibitors; format: functional; conditions: 30 µM
# [2] = biological target: T1, Ubiquitin-activating enzyme e1, putative (Leishmania donovani (strain BPK282A1)) (UniProt E9BSI1); test: Leishmania donovani Ubiquitin Activating Enzyme (LdE1); format: functional; conditions: 30 µM
# T1 sequence (whole entry): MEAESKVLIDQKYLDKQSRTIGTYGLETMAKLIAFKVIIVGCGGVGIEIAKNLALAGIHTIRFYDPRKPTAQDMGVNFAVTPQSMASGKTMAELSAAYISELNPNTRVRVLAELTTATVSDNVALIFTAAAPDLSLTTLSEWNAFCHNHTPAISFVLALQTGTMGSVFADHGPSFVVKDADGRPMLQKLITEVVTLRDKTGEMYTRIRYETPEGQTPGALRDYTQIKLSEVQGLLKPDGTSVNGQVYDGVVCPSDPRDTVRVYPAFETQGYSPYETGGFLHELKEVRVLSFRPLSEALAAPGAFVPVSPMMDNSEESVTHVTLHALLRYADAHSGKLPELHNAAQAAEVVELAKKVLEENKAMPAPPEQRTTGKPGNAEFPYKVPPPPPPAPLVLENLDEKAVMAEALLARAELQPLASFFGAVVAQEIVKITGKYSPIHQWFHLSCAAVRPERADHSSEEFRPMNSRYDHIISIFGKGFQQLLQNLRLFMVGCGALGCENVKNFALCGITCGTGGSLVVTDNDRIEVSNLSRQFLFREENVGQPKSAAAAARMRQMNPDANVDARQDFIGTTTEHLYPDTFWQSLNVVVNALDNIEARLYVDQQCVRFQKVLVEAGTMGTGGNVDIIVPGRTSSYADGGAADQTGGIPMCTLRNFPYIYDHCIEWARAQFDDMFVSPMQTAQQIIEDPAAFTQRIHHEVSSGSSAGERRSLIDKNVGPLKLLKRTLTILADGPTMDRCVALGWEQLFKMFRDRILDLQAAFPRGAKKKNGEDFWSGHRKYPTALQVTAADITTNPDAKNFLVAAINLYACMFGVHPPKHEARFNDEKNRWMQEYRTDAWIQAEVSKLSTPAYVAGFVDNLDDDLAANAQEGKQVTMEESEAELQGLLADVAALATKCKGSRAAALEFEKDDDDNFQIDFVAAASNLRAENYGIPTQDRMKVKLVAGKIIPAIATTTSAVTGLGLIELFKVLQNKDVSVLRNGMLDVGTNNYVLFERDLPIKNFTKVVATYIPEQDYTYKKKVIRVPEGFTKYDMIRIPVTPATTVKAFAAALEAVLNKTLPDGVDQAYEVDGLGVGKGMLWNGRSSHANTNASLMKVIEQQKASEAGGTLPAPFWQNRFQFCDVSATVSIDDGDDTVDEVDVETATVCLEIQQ
# [3] = biological target: AMP-activated protein kinase, AMPK (Homo sapiens) (UniProt P54646+O43741+P54619+Q9UGJ0+Q9Y478+Q13131+Q9UGI9); test: AMP-dependent Kinase enzyme assay. An in vitro enzyme assay that detects ADP turnover that is directly proportional to AMPK activity. This uses naive AMPK that is activated during the assay with MK-8722; format: functional; conditions: 30 µM
# [4] = biological target: Sialic acid-binding Ig-like lectin 9 (Homo sapiens) (UniProt Q9Y336); test: Hs-Siglec9 ALPHAscreen SOP 20170721; conditions: 10 µM
# Trypanosoma cruzi = test: Trypanosoma cruzi phosphomannomutase and mannose-1-phosphate guanylyltransferase assay; format: functional; conditions: 10 µM
# [5] = biological target: T2, Arginase-2, mitochondrial (Homo sapiens) (UniProt P78540); test: in vitro enzyme assay to detect the production of urea directly proportional to the activity of Arginase II; format: functional; conditions: 33.3 µM; further: in the data most compounds retested in dose-response had high values
# T2 sequence (whole entry): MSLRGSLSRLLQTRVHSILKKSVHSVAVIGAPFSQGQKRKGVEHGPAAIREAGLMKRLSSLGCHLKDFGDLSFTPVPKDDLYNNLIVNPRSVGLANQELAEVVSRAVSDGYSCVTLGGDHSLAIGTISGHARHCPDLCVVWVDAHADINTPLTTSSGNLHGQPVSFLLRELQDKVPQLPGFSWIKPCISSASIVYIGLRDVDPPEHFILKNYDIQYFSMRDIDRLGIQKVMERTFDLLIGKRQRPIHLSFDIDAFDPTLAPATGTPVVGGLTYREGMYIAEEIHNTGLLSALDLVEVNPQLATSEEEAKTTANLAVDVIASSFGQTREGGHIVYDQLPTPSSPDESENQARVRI
# [6] = biological target: T3, Proteasome subunit beta (Trypanosoma cruzi) (UniProt O96673); test: Trypanosoma cruzi proteasome chymotrypsin-like activity (TcProtChymo) assay.; further: in the data most compounds retested in dose-response had high values; format: functional; conditions: 9.37 µM
# T3 sequence (whole entry): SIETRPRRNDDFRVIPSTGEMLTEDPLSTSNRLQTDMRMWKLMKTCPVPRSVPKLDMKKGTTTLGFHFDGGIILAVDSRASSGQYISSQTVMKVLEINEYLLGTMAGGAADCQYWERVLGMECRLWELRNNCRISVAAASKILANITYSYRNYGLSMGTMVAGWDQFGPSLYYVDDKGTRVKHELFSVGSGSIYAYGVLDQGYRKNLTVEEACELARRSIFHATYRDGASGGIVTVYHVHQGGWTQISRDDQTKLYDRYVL
# Homo sapiens = species on record: Homo sapiens; test: To identify inhibition of the IFN signalling (Jak-Stat) pathway via expression of an eGFP reporter gene under the control of an IFN-stimulated response element (ISRE) containing MxA promoter.; format: functional; conditions: 30 µM
# [7] = biological target: T4, Tyrosyl-tRNA synthetase, putative (Trypanosoma cruzi (strain CL Brener)) (UniProt Q4DSP6); test: Trypanosoma cruzi tyrosyl tRNA synthetase (TcYRS) _High Tyrosine SOP; format: functional; conditions: 30 µM; further: in the data most compounds retested in dose-response had high values
# T4 sequence (whole entry): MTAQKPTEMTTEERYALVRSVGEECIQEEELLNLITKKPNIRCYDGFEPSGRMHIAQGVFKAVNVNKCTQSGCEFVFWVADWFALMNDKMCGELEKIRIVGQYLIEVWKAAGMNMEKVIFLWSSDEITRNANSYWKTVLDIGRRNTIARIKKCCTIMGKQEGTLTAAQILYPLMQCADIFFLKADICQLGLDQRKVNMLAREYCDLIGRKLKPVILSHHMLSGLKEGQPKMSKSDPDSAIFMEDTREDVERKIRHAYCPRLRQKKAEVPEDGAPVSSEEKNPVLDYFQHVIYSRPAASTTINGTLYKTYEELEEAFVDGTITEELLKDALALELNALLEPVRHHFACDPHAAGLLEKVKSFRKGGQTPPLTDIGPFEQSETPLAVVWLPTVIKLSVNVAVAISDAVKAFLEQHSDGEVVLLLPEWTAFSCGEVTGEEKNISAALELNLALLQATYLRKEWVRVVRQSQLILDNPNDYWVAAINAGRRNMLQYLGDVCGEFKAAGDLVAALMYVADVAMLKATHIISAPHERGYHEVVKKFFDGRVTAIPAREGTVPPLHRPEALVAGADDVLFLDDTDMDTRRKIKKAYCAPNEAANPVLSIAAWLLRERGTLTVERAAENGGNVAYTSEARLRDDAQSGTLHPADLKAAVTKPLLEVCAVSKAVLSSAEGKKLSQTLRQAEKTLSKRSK
# [8] = biological target: T4, Tyrosyl-tRNA synthetase, putative (Trypanosoma cruzi (strain CL Brener)); test: Trypanosoma cruzi tyrosyl tRNA synthetase (TcYRS) SOP; format: functional; conditions: 30 µM
# [9] = biological target: Chromo domain-containing protein 1 (Saccharomyces cerevisiae (strain ATCC 204508 / S288c) (Baker's yeast)) (UniProt P32657); test: ScCHD-1 Enzyme Inhibition Assay; format: functional; conditions: 30 µM; further: in the data most compounds retested in dose-response had high values
# Sequence of Chromo domain-containing protein 1 (Saccharomyces cerevisiae (strain ATCC 204508 / S288c) (Baker's yeast)) (P32657 whole entry, the tested form may be a part): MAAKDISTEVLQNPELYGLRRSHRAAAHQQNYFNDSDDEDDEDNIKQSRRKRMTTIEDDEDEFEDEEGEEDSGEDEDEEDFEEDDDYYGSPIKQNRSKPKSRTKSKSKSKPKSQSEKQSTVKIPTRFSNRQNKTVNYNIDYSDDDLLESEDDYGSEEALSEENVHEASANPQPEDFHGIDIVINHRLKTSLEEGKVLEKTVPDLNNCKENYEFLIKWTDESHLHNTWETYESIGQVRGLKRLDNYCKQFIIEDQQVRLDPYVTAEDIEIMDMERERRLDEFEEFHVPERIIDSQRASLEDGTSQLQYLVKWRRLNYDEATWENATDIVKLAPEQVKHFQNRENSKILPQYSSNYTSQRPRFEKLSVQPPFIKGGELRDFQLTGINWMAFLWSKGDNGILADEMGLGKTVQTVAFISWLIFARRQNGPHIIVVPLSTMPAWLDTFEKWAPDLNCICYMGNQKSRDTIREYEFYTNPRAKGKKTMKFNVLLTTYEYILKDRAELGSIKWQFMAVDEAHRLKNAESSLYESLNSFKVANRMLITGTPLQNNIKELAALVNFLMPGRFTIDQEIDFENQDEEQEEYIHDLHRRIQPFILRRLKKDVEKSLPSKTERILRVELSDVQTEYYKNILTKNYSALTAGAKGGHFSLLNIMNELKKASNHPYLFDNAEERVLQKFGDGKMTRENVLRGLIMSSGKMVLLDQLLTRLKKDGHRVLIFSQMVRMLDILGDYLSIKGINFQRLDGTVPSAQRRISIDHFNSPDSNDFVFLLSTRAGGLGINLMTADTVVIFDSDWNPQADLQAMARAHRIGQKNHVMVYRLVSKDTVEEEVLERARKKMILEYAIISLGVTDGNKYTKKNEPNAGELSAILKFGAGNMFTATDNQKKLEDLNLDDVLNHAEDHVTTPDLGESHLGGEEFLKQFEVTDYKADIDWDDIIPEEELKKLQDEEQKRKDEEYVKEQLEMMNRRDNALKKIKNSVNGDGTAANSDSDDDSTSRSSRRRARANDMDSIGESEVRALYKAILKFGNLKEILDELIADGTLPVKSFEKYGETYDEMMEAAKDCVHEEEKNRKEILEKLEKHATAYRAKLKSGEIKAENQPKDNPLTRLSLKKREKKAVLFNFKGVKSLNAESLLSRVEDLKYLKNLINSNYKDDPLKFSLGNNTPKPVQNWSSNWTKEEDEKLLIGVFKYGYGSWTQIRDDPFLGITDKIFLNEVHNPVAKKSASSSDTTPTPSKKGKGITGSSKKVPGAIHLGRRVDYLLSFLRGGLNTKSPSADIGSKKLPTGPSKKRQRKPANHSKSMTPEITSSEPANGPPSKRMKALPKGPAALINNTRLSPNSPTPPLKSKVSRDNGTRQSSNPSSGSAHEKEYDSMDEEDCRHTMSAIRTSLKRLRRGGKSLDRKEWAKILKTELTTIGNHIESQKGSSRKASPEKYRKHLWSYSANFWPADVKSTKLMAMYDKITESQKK
# Sequence of Sialic acid-binding Ig-like lectin 9 (Homo sapiens) (Q9Y336 whole entry): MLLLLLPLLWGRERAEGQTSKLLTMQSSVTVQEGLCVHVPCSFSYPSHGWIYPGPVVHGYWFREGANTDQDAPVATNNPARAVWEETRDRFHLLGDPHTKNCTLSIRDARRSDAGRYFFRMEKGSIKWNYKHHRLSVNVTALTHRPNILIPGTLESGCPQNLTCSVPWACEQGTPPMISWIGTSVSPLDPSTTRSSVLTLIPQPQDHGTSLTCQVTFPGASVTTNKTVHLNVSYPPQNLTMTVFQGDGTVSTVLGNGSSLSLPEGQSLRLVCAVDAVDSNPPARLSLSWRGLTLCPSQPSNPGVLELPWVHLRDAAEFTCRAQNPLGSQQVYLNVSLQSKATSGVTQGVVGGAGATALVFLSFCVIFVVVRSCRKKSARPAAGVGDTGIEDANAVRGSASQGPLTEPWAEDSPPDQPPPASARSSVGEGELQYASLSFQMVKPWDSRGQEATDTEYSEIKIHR
# Sequence of Protein translocase subunit SecA (Escherichia coli (strain K12)) (P10408 whole entry): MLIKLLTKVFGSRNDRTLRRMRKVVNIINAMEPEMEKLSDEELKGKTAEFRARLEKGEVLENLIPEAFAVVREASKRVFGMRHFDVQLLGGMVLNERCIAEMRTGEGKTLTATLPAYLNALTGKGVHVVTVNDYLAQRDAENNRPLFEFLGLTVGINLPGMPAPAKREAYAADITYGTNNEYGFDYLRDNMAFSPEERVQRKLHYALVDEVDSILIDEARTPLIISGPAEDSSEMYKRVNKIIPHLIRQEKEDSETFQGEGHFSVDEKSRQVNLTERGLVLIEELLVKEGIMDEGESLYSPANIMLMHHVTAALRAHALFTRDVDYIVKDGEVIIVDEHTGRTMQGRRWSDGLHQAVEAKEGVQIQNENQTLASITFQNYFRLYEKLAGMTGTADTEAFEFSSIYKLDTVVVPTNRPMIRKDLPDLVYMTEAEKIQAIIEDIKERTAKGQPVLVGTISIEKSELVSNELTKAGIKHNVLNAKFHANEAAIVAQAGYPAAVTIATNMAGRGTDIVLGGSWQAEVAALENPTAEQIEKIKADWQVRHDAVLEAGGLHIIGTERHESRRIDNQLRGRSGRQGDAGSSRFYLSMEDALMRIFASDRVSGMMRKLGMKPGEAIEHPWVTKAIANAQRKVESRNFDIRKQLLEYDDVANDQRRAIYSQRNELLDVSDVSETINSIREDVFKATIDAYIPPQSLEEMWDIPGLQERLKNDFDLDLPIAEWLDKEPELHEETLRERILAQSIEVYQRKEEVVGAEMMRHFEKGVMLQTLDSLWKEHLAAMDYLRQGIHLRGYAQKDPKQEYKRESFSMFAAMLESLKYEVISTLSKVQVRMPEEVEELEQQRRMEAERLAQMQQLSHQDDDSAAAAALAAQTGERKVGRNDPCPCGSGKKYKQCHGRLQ
Compound,Percent Effect [1],Percent Effect [2],Percent Effect [3],Percent Effect [4],Percent Effect (Trypanosoma cruzi),Percent Effect [5],Percent Effect [6],Percent Effect (Homo sapiens),Percent Effect [7],Percent Effect [8],Percent Effect [9]
C=Cc1ccc(C(=O)N2CCCC(Nc3ccc(F)cc3)C2)cc1 (stereo not given),-3.33%,8.11%,2.02%,27.7%,7.72%,0.952%,3.97%,2.82%,2.65%,19.5%,-11.2%
Cc1cc(C)cc(-c2cccc(CC3(C(=O)O)CCOCC3)c2)c1,-0.147%,4.05%,37.7%,5.76%,-8.1%,-9.05%,15.1%,31.5%,-26.9%,-45.5%,-6.99%
COc1ccc(Nc2nc3c(C)nn(C)c3c(=O)n2C)c(OC)c1,-1.13%,15.6%,-2.05%,14.5%,6.79%,-12.4%,10.3%,0.301%,8.6%,18.5%,-5.3%
Cc1nc(C)c(C(=O)N2CCC(Nc3cccnc3)CC2)s1,0.905%,-2.74%,-10.4%,50.9%,-3.37%,8.38%,14.5%,-5.72%,2.08%,3.7%,-3.74%
Cc1cnn(CC2CCCN2Cc2nnc(Cc3ccccc3)o2)c1 (stereo not given),-4.98%,10.8%,-8.22%,-3.85%,-9.15%,6.81%,3.96%,19.9%,4.43%,3.7%,-4.25%
COc1cc(CNCc2c(C)nn(C)c2N(C)C)ccc1C,-4.67%,-5.41%,-13.7%,2.96%,1.98%,-6.41%,3.06%,-2.21%,5.42%,1.24%,0.104%
O=C(c1ccnnc1)N1CCN2C[C@H](Oc3cccc(F)c3)C[C@H]2C1,-1.92%,8%,-1.06%,6.61%,-2.7%,-20.2%,1.37%,-0.178%,-2.08%,10%,-6.63%
CCc1cc(N2CCSCC2)n2nc(C)c(C)c2n1,-2.37%,5.33%,2.1%,4.26%,-4.97%,1.04%,26.7%,15.8%,-2.73%,6.17%,-6.13%
CN(Cc1ccsc1)C(=O)c1cccc(NS(C)(=O)=O)c1,-5.08%,20.8%,-4.59%,10.4%,4.12%,-6.41%,3.72%,14.4%,8.74%,24.4%,-8.96%
COc1ccc(OC)c(CCNC(=O)NC(C)Cn2ccnc2)c1 (stereo not given),-2.99%,10.5%,-9.22%,-3.09%,-9.77%,-6.13%,5.35%,34.6%,-1.47%,4.88%,-5.83%
